# Compounds without any hit were thinned out: in the full panel of roughly 79,000, 15% have a hit. Values without a mark were called inactive. Calls of active or inactive are those of the source. No stated cut-off is given here; in the data, active means growth inhibition above about 70%; inactive means the rest.
# Test: NCI Yeast Anticancer Drug Screen. Data for the sgs1 mgt1 strain (AID 161);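 further: 0% = growth of cultures given vehicle only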
# Conditions: S. cerevisiae sgs1 mgt1 strain, at 50.0 µM, hits give high values
# Summary of the method: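 Read-out: growth inhibition vs vehicle controls. Cells: mutant yeast strain deficient in DNA damage repair.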
row,SMILES,growth inhibition [%]
1,O=C(O)c1ccc([N+](=O)[O-])cc1S(=O)(=O)O,-24.3
2,CC(C)c1ccc(C(=O)OCCCl)cc1,6.6
3,CC(=O)CSc1ncnc2nc[nH]c12,-0.5
4,C=CCN1CCCC1=O,1.5

# Test: NCI Yeast Anticancer Drug Screen. Data for the cln2 rad14 strain (AID 165);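 further: 0% = growth equal to vehicle treated cultures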
# Conditions: S. cerevisiae cln2 rad14 strain, at 50.0 µM, hits give high values
# Summary of the method: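 Compounds are applied to the cln2 rad14 yeast strain, and growth is then compared with that of vehicle-treated cultures to give inhibition.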
row,SMILES,growth inhibition
1,c1ccc(Oc2c3ccccc3nc3ccccc23)cc1,4.25%
2,CCCCNc1ccc(-c2ccc(NCCCC)cc2)cc1,-36.1%
3,ClCc1cccc2c(CCl)cccc12,33%
4,Cc1cc2nc(C)c(C)nc2cc1C,7.75%
5,Nc1ccn(C2OC(CO)C(O)C2F)c(=O)n1 (stereo not given),10.7%
6,ClCC(Cl)C1CCC(Cl)C(Cl)C1 (stereo not given),-3.9%
7,CCOC(=O)C(C#N)=C1CCN(C)CC1,10.2%
8,CC(=O)NNC(=S)/N=C\C(C(=O)c1ccccc1)=C(/O)c1ccccc1,2%
9,O=C1NC(=O)/C(=C\c2ccncc2)N1,9.3%
10,O=S(Cc1ccccc1)/C(=C/NC(=S)Nc1cc(Cl)ccc1Cl)c1ccccc1 (stereo not given),5.6%
11,O=C(O)c1ccc([N+](=O)[O-])cc1S(=O)(=O)O,-22.9%
12,FC(F)(F)c1cc(NC2=NCCN=C(Nc3cc(C(F)(F)F)cc(C(F)(F)F)c3)SS2)cc(C(F)(F)F)c1,-2%
13,Cn1c(=O)c2[nH]c(CCCCC(=O)O)nc2n(C)c1=O,-20.9%
14,CC(C)c1ccc(C(=O)OCCCl)cc1,-3.05%
15,OCCOc1ccc(-c2cc(-c3ccccn3)nc(-c3ccccn3)c2)cc1,44.5%
16,CSCCC(NC(=O)C(Cl)Cl)C(=O)O (stereo not given),-49%
17,CCOC(=O)Nc1nccs1,-37%
18,N#C/C(=C\c1ccc2c(c1)OCO2)c1ccccc1,10.2%

row,SMILES,growth inhibition
1,O=C(c1ccccc1O)N1CCCC1,14.8%
2,O=S(Cc1ccccc1)/C(=C/NC(=S)Nc1ccccc1)c1ccccc1 (stereo not given),-0.95%
3,c1ccc2[nH]c(Cc3nc4ccccc4[nH]3)nc2c1,7.65%
4,N#C/C(=C\c1ccc(C#N)cc1)C(=O)c1ccccc1,19%
5,CC(=O)CSc1ncnc2nc[nH]c12,-5.5%
6,CCOC(=O)CSCCC#N,-7.9%
7,CCN(CC)CCCC(C)NC(=S)N/N=C(\C)c1ccccn1 (stereo not given),11.2%
8,CC(=O)NC(CCc1ccc(Cl)c(Cl)c1)c1cccc(O)c(=O)c1 (stereo not given),63.7%
9,C/C(O)=C(/C=N/C(=S)Nc1ccccc1)C(=O)Nc1ccccc1C,-4.5%
10,C=CCN1CCCC1=O,-18.6%
11,S=C=Nc1ccc2ccccc2c1,10.6%
12,COc1ccc(NNS(=O)(=O)O)cc1,-10.8%
13,COC1OC(CO)C(OC)C(O)C1O (stereo not given),-6.7%
14,Cc1[nH]nc(C(N)=O)c1[N+](=O)[O-],-36.8%
15,C=C1CC2(OC1=O)C(=O)N(C)c1ccc(I)cc12 (stereo not given),90.5% (active)
16,Cc1cc2c(C(C)C)c(O)c(O)c(C=Nc3ccccc3[N+](=O)[O-])c2c(O)c1-c1c(C)cc2c(C(C)C)c(O)c(O)c(C=Nc3ccccc3[N+](=O)[O-])c2c1O,-21.8%
17,COC(=O)C1(CC(C)=O)NC(=S)NC(=O)C1C#N (stereo not given),-38.2%
18,Nc1nc2nnc(-c3ccccc3)c(-c3ccccc3)n2n1,13.8%

# Test: NCI Yeast Anticancer Drug Screen. Data for the bub3 strain (AID 167)
# Conditions: S. cerevisiae bub3 mutant strain, at 50.0 µM, hits give high values
# Summary of the method: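 In this screen, a yeast mutant lacking normal mitotic checkpoint function is challenged with compound. Relative growth versus vehicle gives the inhibition value.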
row,SMILES,growth inhibition
1,c1ccc(Oc2c3ccccc3nc3ccccc23)cc1,-5.7%
2,CCCCNc1ccc(-c2ccc(NCCCC)cc2)cc1,-5.3%
3,ClCc1cccc2c(CCl)cccc12,-14.7%
4,Cc1cc2nc(C)c(C)nc2cc1C,-25.7%
5,Nc1ccn(C2OC(CO)C(O)C2F)c(=O)n1 (stereo not given),-0.1%
6,ClCC(Cl)C1CCC(Cl)C(Cl)C1 (stereo not given),8.65%
7,CC(=O)NNC(=S)/N=C\C(C(=O)c1ccccc1)=C(/O)c1ccccc1,-15.4%
8,O=C1NC(=O)/C(=C\c2ccncc2)N1,-19.8%
9,O=S(Cc1ccccc1)/C(=C/NC(=S)Nc1cc(Cl)ccc1Cl)c1ccccc1 (stereo not given),5.35%
10,O=C(O)c1ccc([N+](=O)[O-])cc1S(=O)(=O)O,-8.4%
11,Cn1c(=O)c2[nH]c(CCCCC(=O)O)nc2n(C)c1=O,-39.4%
12,CC(C)c1ccc(C(=O)OCCCl)cc1,-4.2%
13,OCCOc1ccc(-c2cc(-c3ccccn3)nc(-c3ccccn3)c2)cc1,46.7%
14,CSCCC(NC(=O)C(Cl)Cl)C(=O)O (stereo not given),17%
15,CCOC(=O)Nc1nccs1,-2.6%
16,N#C/C(=C\c1ccc2c(c1)OCO2)c1ccccc1,1.95%
17,O=C(c1ccccc1O)N1CCCC1,2.15%
18,O=S(Cc1ccccc1)/C(=C/NC(=S)Nc1ccccc1)c1ccccc1 (stereo not given),-16.9%

row,SMILES,growth inhibition
1,c1ccc2[nH]c(Cc3nc4ccccc4[nH]3)nc2c1,35%
2,N#C/C(=C\c1ccc(C#N)cc1)C(=O)c1ccccc1,9.95%
3,CC(=O)CSc1ncnc2nc[nH]c12,5.85%
4,CCOC(=O)CSCCC#N,1.75%
5,CCN(CC)CCCC(C)NC(=S)N/N=C(\C)c1ccccn1 (stereo not given),29.1%
6,CC(=O)NC(CCc1ccc(Cl)c(Cl)c1)c1cccc(O)c(=O)c1 (stereo not given),82.5% (active)
7,C/C(O)=C(/C=N/C(=S)Nc1ccccc1)C(=O)Nc1ccccc1C,27.7%
8,C=CCN1CCCC1=O,-16.2%
9,S=C=Nc1ccc2ccccc2c1,2.35%
10,COc1ccc(NNS(=O)(=O)O)cc1,-1.65%
11,COC1OC(CO)C(OC)C(O)C1O (stereo not given),-0.65%
12,Cc1[nH]nc(C(N)=O)c1[N+](=O)[O-],-6.7%
13,C=CCOc1ccc(Cl)cc1Cl,6.65%
14,C=C1CC2(OC1=O)C(=O)N(C)c1ccc(I)cc12 (stereo not given),91.5% (active)
15,Cc1cc2c(C(C)C)c(O)c(O)c(C=Nc3ccccc3[N+](=O)[O-])c2c(O)c1-c1c(C)cc2c(C(C)C)c(O)c(O)c(C=Nc3ccccc3[N+](=O)[O-])c2c1O,-17.4%
16,COC(=O)C1(CC(C)=O)NC(=S)NC(=O)C1C#N (stereo not given),-30.1%
17,Nc1nc2nnc(-c3ccccc3)c(-c3ccccc3)n2n1,9.65%

# Source: PubChem BioAssay (NCI)
